From the supplement of paper PMC6555819

How the values were obtained:
Assay in all cases: PBM binding z-score (relative to random genomic background probes); higher = stronger binding; sequences stand for … in GC…GCGATTGACAGCGTAGAATGAAGG
[1] = test system: FXR:RXRa (NR concentration 270 nM, RXRa partner concentration 90 nM)
Procedure, shortened: (§1)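 For binding z-scores, the reference was random background probes on custom Agilent 4×180K protein-binding microarrays. These arrays were incubated 1 h with ligand-free nuclear receptor dimers in PBS pH 7.4, 2% milk, 0.02% Triton X-100, 1 mM DTT, 0.2 mg/mL BSA and 0.4 mg/ml salmon testes DNA. Fluorescence was scanned after antibody detection of each partner (one per run) and regression-normalized.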

[2] = test system: LXRa:RXRa (NR concentration 270 nM, RXRa partner concentration 90 nM)
Procedure, shortened: as §1

[3] = test system: LXRa homodimer (NR concentration 270 nM)
Procedure, shortened: as §1

[4] = test system: LXRb:RXRa (NR concentration 270 nM, RXRa partner concentration 90 nM)
Procedure, shortened: as §1

[5] = test system: LXRb homodimer (NR concentration 270 nM)
Procedure, shortened: as §1

[6] = test system: PPARa:RXRa (NR concentration 270 nM, RXRa partner concentration 90 nM)
Procedure, shortened: as §1

[7] = test system: PPARg:RXRa (NR concentration 180 nM, RXRa partner concentration 90 nM)
Procedure, shortened: as §1

[8] = test system: PPARg:RXRa 270nM:90nM, anti-RXR (NR concentration 270 nM, RXRa partner concentration 90 nM)
Procedure, shortened: as §1

[9] = test system: PPARg:RXRa 30nM:10nM, anti-RXR (NR concentration 30 nM, RXRa partner concentration 10 nM)
Procedure, shortened: as §1

[10] = test system: PPARg:RXRa 90nM:30nM, anti-RXR (NR concentration 90 nM, RXRa partner concentration 30 nM)
Procedure, shortened: as §1

| Sequence | PBM binding z-score [1] | PBM binding z-score [2] | PBM binding z-score [3] | PBM binding z-score [4] | PBM binding z-score [5] | PBM binding z-score [6] | PBM binding z-score [7] | PBM binding z-score [8] | PBM binding z-score [9] | PBM binding z-score [10] |
| --- | --- | --- | --- | --- | --- | --- | --- | --- | --- | --- |
| CAAACTAGGTCAATGGTCAAAGTCGAGCCAACCA | 3.39 | 2.76 | 0.566 | 2.15 | 0.29 | 5.6 | 9.78 | 8.03 | 7.9 | 8.7 |
| CGTCCAAGGTCAGCAGGTCAGTAAAAGCGACGTG | 5.97 | 4.07 | 0.614 | 3.22 | -0.235 | 4.9 | 3.97 | 4.43 | 1.37 | 2.87 |
| ATCTCTAGGTAAGACTCAGTTCAGTGAGGAACGC | 0.151 | 0.565 | 0.658 | -0.0789 | 0.649 | 0.134 | 0.166 | 0.25 | 0.0695 | 0.181 |
| ACTATTAGTTGAGATGAGGGCAACCGATAGGTTG | 1.23 | 0.291 | 0.338 | 0.212 | 0.0544 | 0.427 | 0.607 | 0.07 | 0.15 | 0.083 |
| CCTTACGGGTCACTGACAGGTTATAGAATTTGGA | 5.11 | 4.02 | 0.265 | 3.45 | 0.0176 | 4.89 | 4.24 | 4.49 | 1.75 | 3.35 |
| CGTCCAAGGTCAGCAGGTCAGTGAAAGCGACGTG | 5.62 | 4 | 0.313 | 3.11 | -0.277 | 4.76 | 4.12 | 4.39 | 0.905 | 2.91 |
| AATACAGTGTCATCGTAGGCCAGAGTACGCACAG | 0.397 | 1.79 | -0.224 | 0.401 | -0.022 | 0.815 | 1.05 | 0.517 | 0.42 | 0.495 |
| GATACAGGGCCAAGGCCAGAGTACGCGTATTGAT | -0.68 | -0.832 | -0.782 | -1 | -1.09 | -0.662 | 0.814 | 0.25 | -0.269 | -0.247 |
| TCTTGTACATCAACAGGAGGTTAAGAAAGATCGA | 0.517 | 1.37 | 0.452 | 1.13 | 0.442 | 1.16 | 0.195 | 1.36 | 3.01 | 1.9 |
| TCTCGGAGGGCACGAAAGGTCAGAGCTCGACATC | 4.52 | 6.49 | 2.82 | 4.29 | -0.405 | 4.24 | 2.69 | 3.93 | 2.36 | 3.06 |
| CCTATTAGTTGACCATAAGGGCAACTGAAGCTCG | 1.03 | 0.424 | 0.44 | 0.496 | 0.545 | 0.479 | 0.379 | 0.673 | 0.177 | 0.597 |
| CCAGACAGGTGAGATGGTAACTCAGCCTCGATTA | -0.218 | -0.133 | 0.219 | -0.0689 | -0.491 | 0.132 | 0.33 | 0.151 | -0.316 | -0.00959 |
| AGAATAAGGTTATACGTAGATCAGGGAAGAAAGT | 1.99 | 1.9 | 0.223 | 1.56 | 0.0959 | 2.65 | 1.67 | 1.3 | 0.895 | 1.04 |
| CCTCGCAGGACAACAGGAGGTCAGAGCTGCCAGA | 0.787 | 1.63 | 1.92 | 1.05 | -0.469 | 1.73 | 0.326 | -0.0198 | -0.833 | -0.445 |
| CCTACTGAGCCAAGGTCATTGATCAGTCAAAGCA | 3.46 | 3.43 | 1.43 | 3.3 | 0.637 | 3.61 | 0.656 | 1.62 | 0.331 | 0.858 |
| CCTACGGGGCCATTCAGAGGTCATTGATCATATG | 3.56 | 4.88 | 6.49 | 4.17 | 0.225 | 3.62 | 1.16 | 2.21 | 0.193 | 1.32 |
| TCTAGTTGGTCACGGAGGTCTCACACGACGGGTA | 0.555 | 0.613 | 0.0269 | 0.437 | -0.332 | 1.16 | 0.78 | 1.99 | 2.94 | 2.55 |
| TCATATAGGGAAACAGGTGAAAGTCCGTAAGTTA | 1.01 | 1.04 | 0.121 | 1.11 | -0.148 | 1.74 | 1.69 | 3.03 | 4.32 | 3.7 |
| ACTATTAGTTGACTTAGGTCAACCGATACGACGC | 1.69 | 2.25 | 1.71 | 2.39 | 1.28 | 2.29 | 1.35 | 1.35 | 0.53 | 0.993 |
| CGTCCAAGGTCAGCAGGTAAGTGAAAGCGACGTG | 5.48 | 3.22 | -0.131 | 2.36 | -0.25 | 4.3 | 3 | 3.31 | 0.585 | 2.28 |
| ATCTCAAGGTAAAAGTTCAGTGAATCCCGAGGAT | 1.18 | 1.66 | 1.12 | 0.879 | 0.539 | 3.08 | 3.54 | 4.49 | 2.83 | 4.24 |
| GCGACTGGGGCATCAGCAGGTTACCAGAACTTAA | -0.204 | -0.156 | -0.341 | 0.413 | -1.13 | 1.04 | 0.791 | 0.667 | -0.35 | 0.126 |
| ATCTCTAGGTAAAAGTTCAGCGAATCCCGAGGAT | 1.36 | 1.99 | 1.58 | 1.46 | 0.982 | 4.39 | 8.87 | 8.21 | 8.78 | 9.67 |
| ATCTCTAGGTAAAAGTTCAGTGATTCCCGAGGAT | 0.618 | 1.07 | 1.4 | 0.613 | 0.691 | 4.08 | 7.48 | 7.11 | 7.32 | 8.09 |
